Of roughly 7,900 targets only a part is listed; those with a hit were picked by preference. About 0.6% of all pairs of compound and target were hits.
What was measured:
Assay in all cases: log2 fold change, soluble protein after heating vs DMSO (PISA); higher = thermal stabilisation; K562 cells, 10 uM, 30 min; active = over 0.2 and 3.5 SD of the protein, either way, in both replicates (recomputed)
IRAK-1-4 Inhibitor I = compound: C1COCCN1CCN2C3=CC=CC=C3N=C2NC(=O)C4=CC(=CC=C4)[N+](=O)[O-] [IRAK-1-4 Inhibitor I]
Procedure, shortened: (§1)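 K562 cells at 2×10^6 cells/mL were treated with 10 μM compound for 30 min. Aliquots were heated for 3 min across 48°C-58°C, pooled, and extracted in PBS with 0.5% NP-40 at 4°C; soluble protein was the supernatant after 21,000xg for 90 min. Soluble protein was quantified by TMTpro 16plex LC-MS/MS with channel sums equalised, and reported as log2 fold change in thermal stability against DMSO controls, with values from duplicates.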

ibrutinib = compound: C=CC(=O)N1CCC[C@@H](n2nc(-c3ccc(Oc4ccccc4)cc3)c3c(N)ncnc32)C1 [ibrutinib]
Procedure, shortened: as §1

[1] = compound: CC(=O)c1cnc2ccc(-c3cc(Cl)c(O)c(Cl)c3)nc2c1N[C@H]1CC[C@H](CN(C)C)CC1
Procedure, shortened: as §1

ralimetinib = compound: CC(C)(C)Cn1c(N)nc2ccc(-c3[nH]c(C(C)(C)C)nc3-c3ccc(F)cc3)nc21 [ralimetinib]
Procedure, shortened: as §1

[2] = compound: CC(C)(O)CC(=O)NCCn1ccc2ncnc(Nc3ccc(Oc4cccc(C(F)(F)F)c4)c(Cl)c3)c21
Procedure, shortened: as §1

[3] = compound: CC(C)C1=C2N=C(C=C(N2N=C1)NCC3=CC=CC=C3)NCCCCCCN
Procedure, shortened: as §1

[4] = compound: CC(C)C[C@@H](C=O)NC(=O)[C@H](CC(C)C)NC(=O)[C@H](CC(C)C)NC(=O)OCc1ccccc1
Procedure, shortened: as §1

pinometostat = compound: CC(C)N(C[C@H]1O[C@@H](n2cnc3c(N)ncnc32)[C@H](O)[C@@H]1O)[C@H]1C[C@@H](CCc2nc3cc(C(C)(C)C)ccc3[nH]2)C1 [pinometostat]
Procedure, shortened: as §1

[5] = compound: CC1=C(C(CC(=O)N1)C2=CC=C(C=C2)C(F)(F)F)C(=O)NC3=C(C=C4C(=C3)C=NN4)F
Procedure, shortened: as §1

[6] = compound: CC1=C(C2=C(C=C1)C(=O)C3=CC=CC=C3N2CCCN)C
Procedure, shortened: as §1

[7] = compound: CC1=C(C=C(C=C1)NC(=O)C2=CC(=CC=C2)C(C)(C)C#N)NC3=CC4=C(C=C3)N=CN(C4=O)C
Procedure, shortened: as §1

[8] = compound: CC1=C(C=C(C=C1)NC(=O)C2=CC(=CC=C2)N(C)C)NC(=O)C3=CC=C(C=C3)O
Procedure, shortened: as §1

[9] = compound: CC1=CC=C(C=C1)SC2=C3C=C(SC3=CN=C2)C(=O)N
Procedure, shortened: as §1

[10] = compound: CC1=NC(=CC=C1)C2=C(N=C(N2)C(C)(C)C)C3=CC4=NC=CN=C4C=C3
Procedure, shortened: as §1

Nexturastat A = compound: CCCCN(Cc1ccc(C(=O)NO)cc1)C(=O)Nc1ccccc1 [Nexturastat A]
Procedure, shortened: as §1

vemurafenib = compound: CCCS(=O)(=O)Nc1ccc(F)c(C(=O)c2c[nH]c3ncc(-c4ccc(Cl)cc4)cc23)c1F [vemurafenib]
Procedure, shortened: as §1

[11] = compound: CCCS(=O)(=O)Nc1ccc(F)c(C(=O)c2c[nH]c3ncc(Cl)cc23)c1F
Procedure, shortened: as §1

[12] = compound: CCCc1cc(C)[nH]c(=O)c1CNC(=O)c1cc(-c2ccnc(N3CCN(C)CC3)c2)cc2c1cnn2C(C)C
Procedure, shortened: as §1

givinostat = compound: CCN(CC)Cc1ccc2cc(COC(=O)Nc3ccc(C(=O)NO)cc3)ccc2c1 [givinostat]
Procedure, shortened: as §1

barasertib = compound: CCN(CCCOc1ccc2c(Nc3cc(CC(=O)Nc4cccc(F)c4)[nH]n3)ncnc2c1)CCOP(=O)(O)O [barasertib]
Procedure, shortened: as §1

Measured: log2 fold change

BCAP29 isoform 2 (UniProt Q9UHQ4)
Chain of UniProt Q9UHQ4 (Q9UHQ4 whole entry, looked up): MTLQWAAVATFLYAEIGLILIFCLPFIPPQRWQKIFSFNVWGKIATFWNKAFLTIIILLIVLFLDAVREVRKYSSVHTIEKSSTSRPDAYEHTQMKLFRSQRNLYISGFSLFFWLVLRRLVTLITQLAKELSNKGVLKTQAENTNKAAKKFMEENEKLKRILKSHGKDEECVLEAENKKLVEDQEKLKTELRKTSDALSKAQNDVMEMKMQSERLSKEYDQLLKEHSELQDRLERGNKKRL
inactive: IRAK-1-4 Inhibitor I 0.051 | ibrutinib -0.014 | [1] 0.011 | ralimetinib -0.094 | [2] 0.111 | [3] -0.106 | [4] 0.007 | pinometostat -0.012 | [5] 0.026 | [6] 0.052 | [7] -0.078 | [8] 0.006 | [9] 0.015 | [10] 0.01 | Nexturastat A -0.032 | vemurafenib -0.033 | [11] -0.036 | [12] -0.116 | givinostat -0.075 | barasertib 0.025

ATP11A (UniProt P98196)
Chain of UniProt P98196 (P98196 whole entry, looked up): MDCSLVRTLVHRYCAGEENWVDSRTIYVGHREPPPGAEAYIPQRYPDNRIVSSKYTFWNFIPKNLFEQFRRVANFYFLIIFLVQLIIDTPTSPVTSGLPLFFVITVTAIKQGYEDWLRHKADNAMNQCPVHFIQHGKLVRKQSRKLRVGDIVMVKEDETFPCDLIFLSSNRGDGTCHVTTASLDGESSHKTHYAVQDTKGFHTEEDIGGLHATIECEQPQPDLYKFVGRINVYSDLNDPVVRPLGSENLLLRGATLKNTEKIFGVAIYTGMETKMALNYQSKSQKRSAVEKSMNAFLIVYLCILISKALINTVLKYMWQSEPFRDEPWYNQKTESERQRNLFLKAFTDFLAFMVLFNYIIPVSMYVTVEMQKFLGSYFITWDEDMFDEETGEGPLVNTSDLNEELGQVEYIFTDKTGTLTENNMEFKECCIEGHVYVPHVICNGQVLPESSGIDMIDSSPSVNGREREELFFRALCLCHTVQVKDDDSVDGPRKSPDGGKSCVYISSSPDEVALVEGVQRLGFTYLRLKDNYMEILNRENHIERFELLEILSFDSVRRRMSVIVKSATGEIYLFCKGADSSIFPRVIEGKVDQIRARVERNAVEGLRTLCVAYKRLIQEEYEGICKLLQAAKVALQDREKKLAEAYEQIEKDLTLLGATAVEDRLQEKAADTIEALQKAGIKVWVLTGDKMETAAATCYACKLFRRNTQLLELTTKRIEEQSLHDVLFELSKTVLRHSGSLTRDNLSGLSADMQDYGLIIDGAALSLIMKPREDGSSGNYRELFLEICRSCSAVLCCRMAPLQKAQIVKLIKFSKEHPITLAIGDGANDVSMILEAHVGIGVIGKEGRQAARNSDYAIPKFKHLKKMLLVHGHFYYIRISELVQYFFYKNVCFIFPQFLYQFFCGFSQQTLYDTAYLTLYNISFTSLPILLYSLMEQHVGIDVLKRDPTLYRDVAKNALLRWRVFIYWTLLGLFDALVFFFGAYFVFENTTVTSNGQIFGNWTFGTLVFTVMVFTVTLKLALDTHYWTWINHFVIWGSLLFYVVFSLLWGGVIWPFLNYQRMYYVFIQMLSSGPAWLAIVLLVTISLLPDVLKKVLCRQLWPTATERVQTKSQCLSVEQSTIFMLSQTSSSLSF
inactive: IRAK-1-4 Inhibitor I -0.003 | ibrutinib 0.007 | [1] 0.018 | ralimetinib 0 | [2] -0.026 | [3] 0.073 | [4] 0.052 | pinometostat 0.004 | [5] 0.05 | [6] 0.036 | [7] -0.033 | [8] -0.022 | [9] -0.039 | [10] -0.007 | Nexturastat A -0.005 | vemurafenib 0.032 | [11] -0.027 | [12] -0.035 | givinostat -0.007 | barasertib -0.033

AMD1 (UniProt P17707)
Chain of UniProt P17707 (P17707 whole entry, looked up): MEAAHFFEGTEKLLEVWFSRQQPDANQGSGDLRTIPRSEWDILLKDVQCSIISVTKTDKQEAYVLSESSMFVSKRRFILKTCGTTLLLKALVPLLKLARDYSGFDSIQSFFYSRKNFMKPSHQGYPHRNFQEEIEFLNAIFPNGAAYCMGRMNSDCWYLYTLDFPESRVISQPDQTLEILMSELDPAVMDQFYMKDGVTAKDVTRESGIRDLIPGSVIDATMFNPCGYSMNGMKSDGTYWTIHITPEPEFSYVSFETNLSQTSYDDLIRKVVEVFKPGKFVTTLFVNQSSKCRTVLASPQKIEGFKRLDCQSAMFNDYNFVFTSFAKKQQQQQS
inactive: IRAK-1-4 Inhibitor I -0.018 | ibrutinib -0.043 | [1] -0.086 | [2] -0.031 | [3] -0.073 | [4] 0.276 | pinometostat -0.025 | [5] 0.04 | [6] 0.051 | [7] 0.013 | [8] -0.142 | [9] 0.049 | [10] 0.078 | Nexturastat A -0.048 | vemurafenib -0.126 | [11] 0.041 | [12] -0.027 | givinostat 0.07 | barasertib 0.016
active: ralimetinib -0.307

ACADM isoform 2 (UniProt P11310)
Chain of UniProt P11310 (P11310 whole entry, looked up): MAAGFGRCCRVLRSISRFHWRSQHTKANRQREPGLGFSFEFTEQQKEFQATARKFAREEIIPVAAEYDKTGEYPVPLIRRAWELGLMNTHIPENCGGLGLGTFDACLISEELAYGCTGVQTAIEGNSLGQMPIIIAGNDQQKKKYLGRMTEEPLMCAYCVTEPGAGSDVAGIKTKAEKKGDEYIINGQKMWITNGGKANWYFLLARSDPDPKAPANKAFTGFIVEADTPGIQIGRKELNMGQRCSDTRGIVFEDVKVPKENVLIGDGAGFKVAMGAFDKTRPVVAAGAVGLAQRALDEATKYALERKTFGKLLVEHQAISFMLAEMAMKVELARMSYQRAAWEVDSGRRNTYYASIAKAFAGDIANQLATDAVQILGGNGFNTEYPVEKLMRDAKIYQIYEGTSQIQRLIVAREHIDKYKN
inactive: IRAK-1-4 Inhibitor I 0.028 | ibrutinib 0.034 | [1] -0.013 | ralimetinib -0.068 | [2] -0.043 | [3] 0.051 | [4] -0.001 | pinometostat -0.085 | [5] -0.006 | [6] 0 | [7] -0.018 | [8] -0.024 | [9] 0.001 | [10] 0.017 | Nexturastat A 0.009 | vemurafenib 0.009 | [11] -0.015 | [12] -0.042 | givinostat -0.033 | barasertib 0

ATP5IF1 (UniProt Q9UII2)
Chain of UniProt Q9UII2 (Q9UII2 whole entry, looked up): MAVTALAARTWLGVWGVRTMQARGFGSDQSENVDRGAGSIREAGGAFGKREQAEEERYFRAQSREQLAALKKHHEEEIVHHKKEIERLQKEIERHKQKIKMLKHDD
inactive: IRAK-1-4 Inhibitor I 0.121 | ibrutinib 0.012 | [1] 0.018 | ralimetinib -0.1 | [2] 0.099 | [3] 0.056 | [4] -0.048 | pinometostat -0.06 | [5] 0.009 | [6] -0.006 | [7] -0.035 | [8] 0.009 | [9] -0.005 | [10] 0.021 | Nexturastat A -0.041 | vemurafenib -0.078 | [11] -0.043 | [12] -0.022 | givinostat -0.005 | barasertib 0.026

AKR1C3 (UniProt P42330)
Chain of UniProt P42330 (P42330 whole entry, looked up): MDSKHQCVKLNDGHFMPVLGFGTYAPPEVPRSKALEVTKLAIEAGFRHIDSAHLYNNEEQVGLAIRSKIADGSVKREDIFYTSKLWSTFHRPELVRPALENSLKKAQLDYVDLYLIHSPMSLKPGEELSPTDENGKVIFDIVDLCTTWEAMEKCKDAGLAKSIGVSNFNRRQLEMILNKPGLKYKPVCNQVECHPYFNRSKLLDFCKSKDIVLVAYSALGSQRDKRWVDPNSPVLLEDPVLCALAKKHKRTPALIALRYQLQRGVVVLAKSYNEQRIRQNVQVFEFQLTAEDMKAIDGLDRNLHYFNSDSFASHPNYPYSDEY
inactive: IRAK-1-4 Inhibitor I 0.072 | ibrutinib -0.108 | [1] 0.015 | ralimetinib 0.085 | [2] 0.265 | [3] 0.025 | [4] -0.149 | pinometostat -0.069 | [5] -0.064 | [6] -0.049 | [7] -0.034 | [8] -0.207 | [9] 0.268 | [10] -0.007 | Nexturastat A 0.022 | vemurafenib -0.032 | [11] 0.066 | [12] 0.289 | givinostat -0.003 | barasertib 0.014

ALG5 (UniProt Q9Y673)
Chain of UniProt Q9Y673 (Q9Y673 whole entry, looked up): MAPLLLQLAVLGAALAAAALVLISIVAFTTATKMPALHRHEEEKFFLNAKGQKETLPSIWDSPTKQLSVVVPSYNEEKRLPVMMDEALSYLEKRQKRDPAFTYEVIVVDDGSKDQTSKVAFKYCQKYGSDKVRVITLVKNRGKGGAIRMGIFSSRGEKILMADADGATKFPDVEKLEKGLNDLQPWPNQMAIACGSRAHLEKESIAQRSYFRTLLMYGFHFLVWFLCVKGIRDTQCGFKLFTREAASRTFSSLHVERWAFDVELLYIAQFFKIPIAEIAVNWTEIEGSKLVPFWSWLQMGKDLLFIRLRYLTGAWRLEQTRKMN
active: [1] -0.281
inactive: IRAK-1-4 Inhibitor I 0.026 | ibrutinib -0.043 | ralimetinib 0.009 | [2] -0.009 | [3] -0.004 | [4] 0 | pinometostat -0.002 | [5] -0.057 | [6] 0.07 | [7] 0.039 | [8] 0.019 | [9] -0.001 | [10] 0.049 | Nexturastat A -0.055 | vemurafenib 0.035 | [11] 0.059 | [12] 0.025 | givinostat 0.01 | barasertib 0.02

ARL6IP4 (UniProt Q66PJ3)
Chain of UniProt Q66PJ3 (Q66PJ3 whole entry, looked up): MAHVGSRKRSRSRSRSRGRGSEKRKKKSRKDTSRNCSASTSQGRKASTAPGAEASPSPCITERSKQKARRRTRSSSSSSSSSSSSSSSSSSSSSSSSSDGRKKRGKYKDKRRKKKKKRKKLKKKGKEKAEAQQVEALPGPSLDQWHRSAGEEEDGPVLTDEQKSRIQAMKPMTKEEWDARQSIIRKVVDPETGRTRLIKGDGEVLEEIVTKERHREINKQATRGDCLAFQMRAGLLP
inactive: IRAK-1-4 Inhibitor I 0.049 | ibrutinib 0.026 | [1] 0.018 | ralimetinib 0.01 | [2] 0 | [3] 0.075 | [4] 0.021 | pinometostat -0.03 | [5] 0.064 | [6] 0.049 | [7] -0.048 | [8] 0.016 | [9] -0.005 | [10] 0 | Nexturastat A 0.001 | vemurafenib -0.07 | [11] -0.019 | [12] -0.038 | givinostat 0.005 | barasertib -0.01
